# Source: ChEMBL document CHEMBL3988442, “University of Dundee, Small-Polar-MMV Screening Library” (2021)
# In all, about 66,000 compounds went through this assay and about 960 (1.5%) showed an effect of 50% or more. The entries come from a sample that favours strong results as a whole.
# Test system: Trypanosoma brucei
# Assay: Trypanosoma brucei 72 hour study
# Format: functional, organism-based
# Parameters: scale not given: in the data most compounds retested in dose-response had high values
compound,measurement,setting,value
Cc1cccc(CN2CC3(CCN(Cc4ccoc4)CC3)OCC2=O)n1.O=C(O)C(F)(F)F.O=C(O)C(F)(F)F,Percent Effect,"30.3 µM, […]",-93.34%
CN1CCCC[C@@H]2[C@H]1[C@@H](c1ccccc1)CCN2C(=O)c1ccccc1,Percent Effect,"30.3 µM, […]",97.59%
CC(C)CC(=O)N1CC[C@H]2N(C)CC[C@@]2(C(=O)Nc2ccccc2)CC1.O=C(O)C(F)(F)F,Percent Effect,"30 µM, 30.03 µM",-17.6%
Cc1cc(-n2cccn2)ccc1CN1CCOCC(CN(C)C)C1 (stereo unspecified),Percent Effect,"30.3 µM, […]",-10.31%
Cl.c1ccc(CCNc2cccc(C3CCCNC3)n2)cc1 (stereo unspecified),Percent Effect,"30.3 µM, […]",66.04%
O=C(NCc1ccnc(C2CCCOC2)n1)c1cccs1 (stereo unspecified),Percent Effect,"30.3 µM, […]",-2.313%
Cc1noc(CNC(=O)NCCOc2ccc(Cl)cc2)n1,Percent Effect,"30 µM, 30.03 µM",-8.016%
CN(Cc1cccnc1)C1CC2(CCN(Cc3ccccn3)CC2)C1.O=C(O)C(F)(F)F.O=C(O)C(F)(F)F.O=C(O)C(F)(F)F,Percent Effect,"30.3 µM, […]",-569.4%
CCS(=O)(=O)c1ccccc1N1CCC(NC(=O)NC2CCCC2)CC1,Percent Effect,"30 µM, 30.03 µM",7.94%
Cl.c1ncc(-c2ccc(C3CNCCO3)nc2)cn1 (stereo unspecified),Percent Effect,"30.3 µM, […]",-18.07%
CNCC(=O)N1CCCC1c1cncc(Oc2ccc(F)cc2)n1.Cl (stereo unspecified),Percent Effect,"30.3 µM, […]",-5.938%
CC(=O)N(Cc1ncc(C)o1)C1CCN(Cc2ccc(F)c(F)c2)C1 (stereo unspecified),Percent Effect,"30 µM, 30.03 µM",-4.591%
O=C(CN1CCCC(c2ccn[nH]2)C1)N1CCCc2ccccc21 (stereo unspecified),Percent Effect,"30 µM, 30.03 µM",-60.51%
O=C(O)c1cccc(CN2CCCC(c3ccn[nH]3)C2)c1 (stereo unspecified),Percent Effect,"30.3 µM, […]",-0.7278%
Cc1cc(C2CCCN(CC(=O)N3CCCc4ccccc43)C2)n[nH]1 (stereo unspecified),Percent Effect,"30 µM, 30.03 µM",1.182%
Cc1cc(C2CCCN(CC(=O)N3CCc4ccccc43)C2)n[nH]1 (stereo unspecified),Percent Effect,"30 µM, 30.03 µM",-0.2301%
O=C(CN1CCCC(c2ccn[nH]2)C1)Nc1nc2c(s1)CCCC2 (stereo unspecified),Percent Effect,"30.3 µM, […]",99.87%
Cc1cc(C2CCCN(CC(=O)Nc3nc4c(s3)CCC4)C2)n[nH]1 (stereo unspecified),Percent Effect,"30.3 µM, […]",99.45%
Cc1cc(C2CCCN(CCS(=O)(=O)c3ccccc3)C2)n[nH]1 (stereo unspecified),Percent Effect,"30.3 µM, […]",-11.09%
same,Percent Effect,"10 mM, 10 mM as filed; unlikely as a test dose",-44.58%
Cc1cc(C2CCCN(CCNS(=O)(=O)c3ccccc3)C2)n[nH]1 (stereo unspecified),Percent Effect,"30.3 µM, […]",50.6%
same,Percent Effect,"10 mM, 10 mM as filed; unlikely as a test dose",-10.85%
Cc1cc(C2CCCN(CCCS(=O)(=O)c3ccccc3)C2)n[nH]1 (stereo unspecified),Percent Effect,"30 µM, 30.03 µM",-28.48%
O=C(CN1CCCC(c2ccn[nH]2)C1)Nc1nncs1 (stereo unspecified),Percent Effect,"30.3 µM, […]",7.116%
Cc1nnc(NC(=O)CN2CCCC(c3ccn[nH]3)C2)s1 (stereo unspecified),Percent Effect,"30.3 µM, […]",-16.15%
O=C(CN1CCCC(c2ccn[nH]2)C1)Nc1nc2c(s1)CCC2 (stereo unspecified),Percent Effect,"30.3 µM, […]",99.68%
CC(C)N1CCC2(CCNCC2)C1=O.Cl,Percent Effect,"30.3 µM, […]",-13.71%
Cc1cccc(CN2C(=O)CCC23CCN(c2ncc(F)cn2)CC3)n1.O=C(O)C(F)(F)F,Percent Effect,"30.3 µM, […]",6.517%
O=C(Nc1cnccn1)[C@H]1CO[C@H]2CCN(c3ncc(F)cn3)C[C@H]2C1.O=C(O)C(F)(F)F,Percent Effect,"30.3 µM, […]",-3.537%
Cc1cccc(CN2C(=O)CCC23CCN(c2ccccn2)CC3)n1.O=C(O)C(F)(F)F.O=C(O)C(F)(F)F,Percent Effect,"30.3 µM, […]",-36.28%
COc1ccccc1C(=O)NCCC(=O)Nc1c(C)nn(C)c1C,Percent Effect,"30 µM, 30.03 µM",-36.41%
CCC(C)C(=O)Nc1ccc2oc(=O)n(CCN(C)C)c2c1 (stereo unspecified),Percent Effect,"30 µM, 30.03 µM",-15.08%
Cc1cn2c(n1)C(CNCc1ccc(C)s1)CCC2 (stereo unspecified),Percent Effect,"30.3 µM, […]",-3.779%
Cc1cn2c(n1)C(CNCC1=Cc3cc(Cl)ccc3OC1)CCC2 (stereo unspecified),Percent Effect,"30.3 µM, […]",99.66%
Cc1cn2c(n1)C(CNCC1=Cc3ccccc3OC1)CCC2 (stereo unspecified),Percent Effect,"30.3 µM, […]",49.61%
O=C(Cc1cccc(F)c1)N1CCc2ncnc(NC3CCC3)c2CC1,Percent Effect,"30.3 µM, […]",-72.72%
CN(C)C(=O)N1CCC2(CC1)CCN(c1ncccn1)C2.O=C(O)C(F)(F)F,Percent Effect,"30.3 µM, […]",-41.17%
Cc1ncsc1-c1nnc(C2CCN(Cc3ccc(Cl)cc3)CC2)o1,Percent Effect,"30.3 µM, […]",0.5336%
Cc1ccsc1-c1nnc(C2CCN(Cc3ccc(F)cc3)CC2)o1,Percent Effect,"30.3 µM, […]",56.66%
Cc1ncsc1-c1nnc(C2CCN(Cc3ccc(F)cc3)CC2)o1,Percent Effect,"30.3 µM, […]",-21.24%
CN(C)C(=O)COCc1cncc2c1CCN(C1CCOCC1)C2.O=C(O)C(F)(F)F.O=C(O)C(F)(F)F,Percent Effect,"30.3 µM, […]",-55.36%
O=C1CC(c2cccc(Cl)c2)c2snc(C(=O)O)c2N1 (stereo unspecified),Percent Effect,"30.3 µM, […]",-31.06%
CN1CCC(Oc2ccc(NC(=O)c3ccccc3Br)cc2)CC1,Percent Effect,"30 µM, 30.03 µM",65.56%
Cc1ccccc1C(=O)Nc1ccc(OC2CCN(C)CC2)cc1,Percent Effect,"30 µM, 30.03 µM",-8.393%
COc1ccccc1C(=O)Nc1ccc(OC2CCN(C)CC2)cc1,Percent Effect,"30 µM, 30.03 µM",-32.85%
Cl.O=C(NCC1CCCO1)c1cc(-c2ccncc2)c2cnccc2n1 (stereo unspecified),Percent Effect,"30.3 µM, […]",-19.01%
CC1=Nc2c(c(=O)[nH]n2C(C)C)C(c2ccc3ncccc3c2)S1 (stereo unspecified),Percent Effect,"30 µM, 30.03 µM",-30.02%
CC(Cn1cccn1)NCc1nc(-c2cccnc2)no1 (stereo unspecified),Percent Effect,"30 µM, 30.03 µM",5.913%
CC(Cn1cccn1)NCc1nc(-c2cccc(Cl)c2)no1 (stereo unspecified),Percent Effect,"30 µM, 30.03 µM",53.11%
CC(Cn1cccn1)NCc1nc(-c2ccc3c(c2)OCO3)no1 (stereo unspecified),Percent Effect,"30.3 µM, […]",-4.603%
Cc1nc(N)sc1C(=O)N1CCCC(c2nccn2CCCN(C)C)C1 (stereo unspecified),Percent Effect,"30 µM, 30.03 µM",50.48%
Cc1cc(C)nc(N2CCCC(c3nccn3CCCN(C)C)C2)c1 (stereo unspecified),Percent Effect,"30 µM, 30.03 µM",-17.07%
CCn1ccnc1C1CCCN(C(=O)c2sc(C)nc2C)C1 (stereo unspecified),Percent Effect,"30 µM, 30.03 µM",-29.7%
N#CCc1cccc(C(=O)N2CCN(CC(O)c3ccccc3)CC2)c1 (stereo unspecified),Percent Effect,"30.3 µM, […]",6.868%
same,Percent Effect,"10 mM, 10 mM as filed; unlikely as a test dose",-3.185%
CCn1ccnc1CNCC1CCN(CC(O)c2ccccc2)CC1 (stereo unspecified),Percent Effect,"30 µM, 30.03 µM",95.36%
Cc1noc(C)c1CNCC1CCN(CC(O)c2ccccc2)CC1 (stereo unspecified),Percent Effect,"30 µM, 30.03 µM",39.8%
OC(CN1CCC(CNCc2ccccn2)CC1)c1ccccc1 (stereo unspecified),Percent Effect,10 µM,-26.34%
same,Percent Effect,"30.3 µM, […]",32.19%
Cc1ncccc1CNCC1CCN(CC(O)c2ccccc2)CC1 (stereo unspecified),Percent Effect,"30 µM, 30.03 µM",36.2%
Cc1ccc(CNCC2CCN(CC(O)c3ccccc3)CC2)o1 (stereo unspecified),Percent Effect,10 µM,51.2%
same,Percent Effect,"30.3 µM, […]",70.09%
CCn1ccnc1CN1CCN(CC(O)c2ccccc2)CC1 (stereo unspecified),Percent Effect,"30 µM, 30.03 µM",-18.29%
CN(C)CCOC[C@H]1CC[C@H]2[C@H](CCN2C(=O)c2ccoc2)O1.O=C(O)C(F)(F)F,Percent Effect,"30 µM, 30.03 µM",21.89%
Cc1cnn(CC2CCCN2C(=O)c2cn(C)c3ccccc23)c1 (stereo unspecified),Percent Effect,10 µM,-33.63%
Cc1ccc(-c2cc(CNc3ncnc4c3CCNCC4)no2)cc1,Percent Effect,"30 µM, 30.03 µM",31.3%
